Assay results published in PubChem BioAssay AID1903 (Southern Research Specialized Biocontainment Screening …, 2009).
In all, about 310,000 compounds went through this assay and about 1,200 (0.39%) were called active. How the calls were made is not given here. These entries were drawn from the full list. Results with a measured potency or affinity are listed apart.

These compounds were tested against Large T antigen (Simian virus 40) (UniProt P03070) (assay: TAg ATPase/helicase activity blockers – biochemical (AID 1903)). Conditions: SV40 large T antigen ATPase/helicase inhibition assay; at 20 µM; active compounds read high.
Sequence of Large T antigen (Simian virus 40) (P03070 whole entry, looked up): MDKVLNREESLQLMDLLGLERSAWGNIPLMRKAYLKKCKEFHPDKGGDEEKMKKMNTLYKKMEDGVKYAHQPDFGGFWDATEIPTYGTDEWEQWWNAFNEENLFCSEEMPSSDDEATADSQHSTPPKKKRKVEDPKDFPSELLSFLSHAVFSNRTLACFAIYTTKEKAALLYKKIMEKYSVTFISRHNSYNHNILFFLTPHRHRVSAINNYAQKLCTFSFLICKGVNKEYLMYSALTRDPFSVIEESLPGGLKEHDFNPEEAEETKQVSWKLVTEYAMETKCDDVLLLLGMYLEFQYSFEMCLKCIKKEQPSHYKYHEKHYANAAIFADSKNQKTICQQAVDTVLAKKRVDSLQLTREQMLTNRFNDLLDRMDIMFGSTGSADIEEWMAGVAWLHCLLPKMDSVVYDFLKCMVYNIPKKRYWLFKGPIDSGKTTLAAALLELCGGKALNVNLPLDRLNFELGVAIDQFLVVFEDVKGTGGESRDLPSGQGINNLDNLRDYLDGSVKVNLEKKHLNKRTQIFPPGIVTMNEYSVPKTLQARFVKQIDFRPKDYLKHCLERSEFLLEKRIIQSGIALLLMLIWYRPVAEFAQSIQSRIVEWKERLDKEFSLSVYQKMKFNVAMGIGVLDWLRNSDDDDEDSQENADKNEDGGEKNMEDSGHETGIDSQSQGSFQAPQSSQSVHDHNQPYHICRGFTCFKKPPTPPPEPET

inhibition, inactive:
CN1C(=O)[C@@H]2C[C@@]3([C@@]45C[C@H]6C(=O)N(C)[C@@H](Cc7ccccc7)C(=O)N6[C@@H]4Nc4ccccc45)c4ccccc4N[C@H]3N2C(=O)[C@@H]1Cc1ccccc1 4.57%, O=C(O)CCn1cc(/C=C2\SC(=S)NC2=O)c(-c2ccccc2)n1 1.75%, O=Cc1cn(CCC(=O)O)nc1-c1cccc(Cl)c1 7.59%, COc1ccc(C2(C(=O)Nc3cc(C)on3)CCOCC2)cc1 0.88%, O=C(O)c1cccc(Cn2c(Cl)c(/C=N/NC(=O)c3ccccc3)sc2=O)c1 7.08%, O=C(O)c1cccc(Cn2c(Cl)c(/C=N/Nc3ccccc3)sc2=O)c1 29.6%, CCC(C(=O)NC1CCCCCC1)n1nc(C)c2c(C)n(-c3ccccc3)nc2c1=O (centres undefined) 8.34%, COC(=O)c1ccc(NC(=O)CN(C2CCCCC2)S(C)(=O)=O)cc1 -3.48%, Cc1ccc([N+](=O)[O-])cc1N -1.11%, Cc1cc([N+](=O)[O-])ccc1N 6.27%, Cc1ccc(CN2CCN(C/C=C/c3ccc(F)cc3)CC2CCO)o1 (centres undefined) 19.4%, Cc1sc2ncn(CC(=O)NCc3ccco3)c(=O)c2c1-c1ccc(F)cc1 14.3%, Cc1ccc(C(=O)N2CC(C)SC2=Nc2cccc(S(=O)(=O)N(C)C)c2)cc1 (centres undefined) 18.9%, COc1cc(/C=N/N2C(=O)CSC2=S)ccc1O 37.9%, COc1ccc(/C=N/N2C(=O)CSC2=S)cc1Br 33.2%, COc1cc(/C=N/Nc2cccc(C)c2)cc(Br)c1O 13.3%, CCN=C1S/C(=C\c2cc(Br)c(O)c(OC)c2)C(=O)N1CC 25.1%, CCN=c1scc(C)n1/N=C/c1ccc(O)c(O)c1O 9.52%, COc1cc(/C=N/n2c(C3CCCCC3)n[nH]c2=S)cc(Br)c1O 12.8%, CCN=c1scc(C)n1/N=C/c1ccsc1 12.1%, COc1cc(/C=N/N2CCN(Cc3ccc(Cl)cc3)CC2)cc(Br)c1O 10.9%, COc1ccccc1NC(=O)c1sc2nc(N3CCOCC3)c3c(c2c1N)CCCC3 15.5%, S=c1[nH]nc(-c2ccccn2)n1/N=C/c1c(Cl)cccc1Cl 24.9%, COc1ccccc1N1CCN(C(=O)/C=C/c2ccccc2)CC1 5.64%, COc1ccc(/C=C(/C#N)C(=O)Nc2ccc(C)cc2C)cc1C(=O)O 19.8%, COc1cc(NC(=O)C2=C(N3CCOCC3)/C(=C\c3ccc(Br)cc3)CC2)cc(OC)c1OC -0.46%, O=C(Nc1ccccc1)c1cccc(S(=O)(=O)N2CCCCC2)c1 1.37%, Cn1c2ccccc2c2n[nH]c(=S)nc21 14.8%, CCOC(=O)c1c(S(=O)(=O)NCc2ccc(OC)cc2)c(C)n(C)c1C 8.6%, O=C(CSCC(=O)N1CCCCC1)OCC(=O)c1c[nH]c2ccccc12 7.84%, O=C(CSC1=NS(=O)(=O)c2ccccc2N1)NCCc1ccccc1 10.2%, CCCCCC(=O)N/N=C/c1cc(Br)c(O)c(OC)c1 24.7%, O=C1CSC(=S)N1/N=C/c1cc(Br)ccc1O 19.8%, COc1cc(/C=N/N=C/c2cc(OC)c(O)c(OC)c2)cc(OC)c1O 36.7%, O=C1CSC(=S)N1/N=C/c1ccc(Cl)c([N+](=O)[O-])c1 29.2%, COc1cc(/C=N/NC(=O)CC2(C)OCCO2)cc(Br)c1O 18%, COc1cc(/C=N/N2C(C)CCCC2C)cc(Br)c1O (centres undefined) 29.5%, O=C(O)/C=C/c1ccc(S(=O)(=O)Nc2ccc(C(=O)NCC(=O)O)cc2)cc1 -0.46%, Cc1ccccc1OCC(=O)N(CC(C)C)c1c(N)n(CC(C)C)c(=O)[nH]c1=O -0.915%, CCOC(=O)c1sc(Nc2ccc(F)cc2)nc1C 3.22%, O=C(Cc1ccc(Cl)cc1)Nc1ccccc1C(=O)N1CCCCC1 5.13%, Cc1ccc(/C=N/N2CCN(c3ccccn3)CC2)cc1 3.29%, Cn1cccc1/C=N/N1CCN(Cc2ccc(Cl)cc2)CC1 33.2%, Cn1cccc1/C=N/N1CCN(c2ccccc2)CC1 26.4%, Oc1cccc(/C=N/N2CCN(c3ccccn3)CC2)c1 27.9%, Cn1cccc1/C=N/N1CCN(Cc2ccccc2Cl)CC1 36.4%, C(=N\N1CCN(c2ccccn2)CC1)/c1ccccn1 10.2%, O=C1CC(NCCN2CCOCC2)C(=O)N1Cc1ccc(N2CCCC2=O)cc1 (centres undefined) 2.31%, O=C(CSc1nc2ccccc2o1)NCCOc1ccccc1 -0.36%, CCOc1ccc(CSCCNC(=S)Nc2ccc(OC)cc2)cc1 18.9%, CCOc1ccc(CCNC(=O)C2CC(=O)N(c3ccc4c(c3)OCCO4)C2)cc1OCC (centres undefined) 19.5%, O=C(NCCNc1nccc(C(F)(F)F)n1)c1cccs1 7.79%, CCN(CC)C(=O)CSc1nc2nc(C)cc(C)c2c(=O)[nH]1 3.63%, O=C(Nc1ccc(C2SCCS2)cc1)c1ccccc1 5.93%, Cn1c(N)c(C(=O)COC(=O)CC2CC3CCC2C3)c(=O)n(C)c1=O (centres undefined) 12.6%, Cc1ccc(Cl)cc1Nc1nc(-c2cccnc2)cs1 5.81%, Cc1cccc(C)c1NC(=O)CSCCO 7.3%, Cc1cccc(C)c1NC(=O)CSCC(=O)O 11.2%, Brc1c(CSc2nncn2-c2ccccc2)nc2sccn12 3.07%
